# Source: PubChem BioAssay (Tox21)
# Results filed as inconclusive are left out. A number with no mark means an inactive call. Calls come from the whole dose curve; as a rule, active = well fitted cell-killing curve with a large enough effect in the repeat runs; inconclusive = weak or mixed curves, or effect the other way; inactive = flat fitted curve, though single readings scatter.
# Experiment: qHTS RealTime-Glo MT Cell Viability Assay in HEK293 cells - 0 hour (AID 1224880); note: top concentration of the series differs between compounds; nearly all actives have a fitted effect of over 45% in size
# Conditions: RealTime-Glo luminescence; series mostly up to 76.8 µM; activity change, negative = cytotoxicity: at the top concentration
# Text: U.S. Tox21 Program National Center for Advancing Translational Sciences [NCATS] NIH Chemical Genomics Center [NCGC] U.S. Environmental Protection Agency [EPA] National Institutes of Environmental Health Sciences [NIEHS] National Toxicology Program [NTP] U.S. Food and Drug Administration [FDA] Tox21 Assay Overview: Measure of cell viability is critical in the cell-base assay. Analysis of cell viability is necessary for the characterization of cell responses to cytotoxic drugs and environmental stress. A RealTime-Glo MT Cell Viability Assay to monitor cell viability in real time of continues cell culture during 40 hours of compound treatment was used to screen Tox21 10K library compounds in Hek293 cells. The RealTime-Glo MT Cell Viability Assay is a nonlytic, homogeneous, bioluminescent method to measure cell viability in real time using a simple, plate-based method. The assay involves adding NanoLuc luciferase and a cell-permeant prosubstrate to cells in culture. Viable cells reduce the proprietary prosubstrate to generate a substrate for NanoLuc luciferase. This substrate diffuses from cells into the surrounding culture medium, where it is rapidly used by the NanoLuc Enzyme to produce a luminescent signal. The signal correlates with the number of viable cells, making the assay well suited for cytotoxicity studies.
# Tox21 Assay Protocol Summary: The mixture of Hek293 cell suspension and reagents were dispensed at 600cells/6 ul/well in 1536-well tissue culture treated black solid bottom plates using a Multidrop dispenser. After the assay plates were incubated at a 37 C/5% CO2 incubator for 5 hours, 23 nL of compounds dissolved in DMSO, positive and negative controls was transferred to the assay plate by a pintool work station. The plates were incubated at 37 C for 40 hours. The luminescence intensity were measured at 0h, 8h, 16h, 24h, 32h and 40h time points using ViewLux plate reader during compound treatment.
# % is set by controls: 0 for no effect and ±100 for the full control effect.
row,SMILES,"activity change, negative = cytotoxicity"
1,CCCCCCCCCCCCC1CO1 (stereo not given),-4.03%
2,NS(=O)(=O)c1ccc(Cl)c(S(N)(=O)=O)c1,-1.14% [at 35.3 µM]
3,CCCCCC1CCCC(=O)O1 (stereo not given),18.9%
4,O=S(=O)(O)CCO,-12.9%
5,COc1cccc2sc(N)nc12,-14.9%
6,O=C1NC2NC(=O)NC2N1 (stereo not given),8.83%
7,CC(=O)OCC(=O)[C@@]1(O)[C@H](OC(C)=O)C[C@H]2[C@@H]3CCC4=CC(=O)C=C[C@]4(C)[C@@]3(F)[C@@H](O)C[C@@]21C,-2.98% [at 35.3 µM]
8,CC(=O)OC(C)(C)Cc1ccccc1,15%
9,CCS(=O)(=O)CCn1c([N+](=O)[O-])cnc1C,-0.0314% [at 35.3 µM]
10,FC(F)(F)/C(=N\OCC1OCCO1)c1ccc(Cl)cc1,3.69%
11,C[C@H](CCC(=O)O)[C@H]1CC[C@H]2[C@@H]3[C@H](O)C[C@@H]4C[C@H](O)CC[C@]4(C)[C@H]3C[C@H](O)[C@]12C,2.27% [at 35.3 µM]
12,CNCc1ccccc1,-6.88% [at 35.3 µM]
13,CCC(C)(CCC(C)C)C(=O)[O-].CCC(C)(CCC(C)C)C(=O)[O-].[Zn+2] (stereo not given),5.3%
14,COC(OC)C(C)c1ccccc1 (stereo not given),1.38%
15,CCCCCCCCC(=O)OCC,9.13%
16,O=C1OC(=O)c2ccccc21,-11.4%
17,Cc1ccc(S(=O)(=O)NC(=O)NC2CCCCCCC2)cc1,-3.35% [at 35.3 µM]
18,C=C(C)C(=O)OC,-17%
19,N#CCCOCCOCCC#N,2.6%
20,FC(F)(F)c1ccc(Cl)cc1Cl,-1.5%

row,SMILES,"activity change, negative = cytotoxicity"
1,O=C(/C=C/c1ccccc1)NCCO,-12.8% [at 35.3 µM]
2,O=C(O)c1ccccc1C(=O)Nc1ccc(S(=O)(=O)Nc2nccs2)cc1,-21.3% [at 35.3 µM]
3,C=COCCOCCOC=C,-2.06%
4,CCOC(=O)C(=O)c1csc(NC=O)n1,5.27% [at 35.3 µM]
5,CCNC(=O)/C=C/c1cccc(Br)c1,5.63% [at 35.3 µM]
6,CC(=O)Nc1ncc([N+](=O)[O-])s1,5.59% [at 35.3 µM]
7,CN=C(NC#N)NCCSCc1csc(N=C(N)N)n1,3.62% [at 35.3 µM]
8,O=S(=O)(O)SSS(=O)(=O)O,2.25%
9,CN(C)CCOCCN(C)CCO,4.38%
10,CC(C)COC(=O)CC(C(=O)OCC(C)C)S(=O)(=O)O (stereo not given),6.3%
11,CC(=O)c1ccc(OCC(=O)N2CCCCC2)cc1,4.95% [at 35.3 µM]
12,Cc1nc(C)nc(N2C[C@@H](C)N(c3ccnc([C@@H](C)O)n3)[C@@H](C)C2)n1,2.17% [at 35.3 µM]
13,CC(C)COC(=O)CCCCC(=O)OCC(C)C,-2.29%
14,C/C=C(\C)C(=O)OCC/C=C\CC,1.92%
15,C[CH2][Ge]([Cl])([CH2]C)[CH2]C,-1.69%
16,CCCCCCCCCCCCCC(=O)OC,1.89%
17,Cc1ccccc1OCC1CO1 (stereo not given),-0.475%
18,CCCCCCCCCOCC1CO1 (stereo not given),8.21%
19,Cc1cccc(NC(=S)N(C)C)c1,-10.4%
20,CCC(C)(C)C1CCC(=O)CC1,24.6%
